This passage reports binding signal results from paper PMC12136788.

In all, about 24,000 sequences were measured (“enrichment r”: median about 0.99, highest 2% from about 3.7 on). Only a selection was taken, and the highest values are over-represented in it overall.

T1: UNK ZnF1-3 (human, UniProt Q9C0B0 31-174)
T1 sequence: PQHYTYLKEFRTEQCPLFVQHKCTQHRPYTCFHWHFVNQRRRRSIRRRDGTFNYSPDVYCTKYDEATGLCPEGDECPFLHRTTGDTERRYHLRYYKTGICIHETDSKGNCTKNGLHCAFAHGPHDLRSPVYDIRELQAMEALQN

B1: chr14:57575763:57575764:+_ENSMUSG00000021945_ENSMUST00000022511|mus_hu|FALSE|FALSE (ssRNA)
RNA: GGGAGUUCUACAGUCCGACGAUCCACUGUUUUCAGGCCAAAAUACUUAGUGUUAAAGUAGAACAGUGUAUUCAGAAGAGCUACUGGAGAGUGUGAUCCUAGUUGUUUUAUCCUCCAGAGAUAGUCUUCUUCAACUCGAGAGAACAACAGAGGAUUGAGCAUCA
B2: chr1:183495733:183495734:+_ENSG00000116698_ENST00000515829|hu_hu|FALSE|FALSE (ssRNA)
RNA: GGGAGUUCUACAGUCCGACGAUCGGAAGACUUCACACGGCAUGGUAAAUCUACAUUAAAUACUGUACACAGUUCUUGUAAUAACUGAGUAUAGAAGCCACUAGCUGCCUCUAGGAACAGAGAAAGGUUUGCCUGAACUUCACUCAACAGAGGAUUGAGCAUCA
B3: chr12:58340223:58340224:+_ENSMUSG00000079104_ENSMUST00000139049|mus_mus|motif|central (ssRNA)
RNA: GGGAGUUCUACAGUCCGACGAUCCUGUAUUUUGGAGCAGUGUUUCAUCUUGUCUUCCUGAGGUAUGGUAUUGGUAACGGCGGCUGCUUCAAAGCAUGCAUUGUUGAUGCGAGAAAUGGCAGGGCCAGAGAAGAUUCCAUGCGUCAACAGAGGAUUGAGCAUCA
B4: chr12:39763582:39763583:-_ENSG00000139116_ENST00000544797|hu_mus|hu_hu_hu_mus_False|18_58 (ssRNA)
RNA: GGGAGUUCUACAGUCCGACGAUCCUCUAGGAACUGGGCAUUCACUUUGAAUUCAGGAGGGGGCAGCCCGUUUUUAAUUGCUAUGUGCUUUUUCUCAUCAAUACUCUUGAACAGGUGUUUAACAGCUCGAGAGAUGAUGCCCUGCAACAGAGGAUUGAGCAUCA
B5: chr2:74756847:74756848:-_ENSG00000115307_ENST00000377526|hu_hu|FALSE|FALSE (ssRNA)
RNA: GGGAGUUCUACAGUCCGACGAUCGCCGCCAUUUUCGCGCCCGGCCGCAGGGGCUCUUGGGAAGGCGGAGUCUUUGGGCAUCCGCCCGGGGUGAGGGGACCCGAAGUCCUGAGGCGCGCCGGAAGGGCUAGCGGUCCCAGCAUACAACAGAGGAUUGAGCAUCA
B6: 138058580_138059465_3786_CDS_ENSMUSG00000041642_ENSMUST00000075164|mouse|control|control (ssRNA)
RNA: GGGAGUUCUACAGUCCGACGAUCGGAGGCCAGGGACUUGGUGAUGUUCUUGGUAGAGCUGUCCAAUGGGGGUCCUAGGCACUCCGCAGACACGGCCUUCAUCUGUGCGGAUAGCUUGGGCUCACCCUUGAACUUGAAGUCAUCCAACAGAGGAUUGAGCAUCA
B7: chr8:104447970:104447971:+_ENSG00000164934_ENST00000297579|hu_hu|hu_hu_hu_mus_False|78_98 (ssRNA)
RNA: GGGAGUUCUACAGUCCGACGAUCAUACACUUCCCUGCUUCGACUUUUGUCCACAGGAAAGAUUCGAAUAGACUUAUCAAAGCUGGCAGACACAAAUUCCUUCCCAGUGGGAGAGUAGUCCACAUCAAGUACUGCAGACACGUGCAACAGAGGAUUGAGCAUCA
B8: chr15:78454051:78454052:+_ENSG00000166411_ENST00000558554|hu_mus|FALSE|FALSE (ssRNA)
RNA: GGGAGUUCUACAGUCCGACGAUCAUGCUCAAUUCCACUGUAUUCUCCUUCCGUGUUCUCUCGGAUGGUGACGAUAUUUACAUCCGUGUAAGGGGUUUUAUAACCUUCAAUUGAGACACAUGGCCGGACAUUGGCAUAAAGGUCCAACAGAGGAUUGAGCAUCA
B9: chr11:93987321:93987322:+_ENSMUSG00000020859_ENSMUST00000103168|mus_mus|motif|central (ssRNA)
RNA: GGGAGUUCUACAGUCCGACGAUCUACAAAGUUACAUUCCGAACCCCAGGGAUUCCAUAAUAGAAAUAAAUACUGAAAUAACGGCAUUGCUAAAUGAGCUUUUUACGCAUAGAAAUGAAGCCGUGGCCUCUAAAGACAGCAAAUCAACAGAGGAUUGAGCAUCA
B10: chr10:122431106:122431107:-_ENSMUSG00000034602_ENSMUST00000073792|mus_mus|FALSE|FALSE (ssRNA)
RNA: GGGAGUUCUACAGUCCGACGAUCAAUAUUUUCAAAAUGUUGCCACUCUUACUAUUUUGAUACUUUAUCAGUGAUAGUCCUAUUCUUUAAUUCACAAGUGAGUAUAUCAAAAUAUAAAAAAUACACGGCUUGAGUCAUUUUUUUCAACAGAGGAUUGAGCAUCA
B11: chr6:135286264:135286265:-_ENSG00000112339_ENST00000367826|hu_hu|FALSE|FALSE (ssRNA)
RNA: GGGAGUUCUACAGUCCGACGAUCUUUGCCAGUUGGCAACUUAGAAUUUUUGCAGAGGUGAUUAUUAAUACUUCUUUGCAGCUAAUUUUAGCUUUAAUUUUUCUCUCUCAUCUAAAAACAUAUCAAUUGCACAUUGUUCCUUUGCAACAGAGGAUUGAGCAUCA
B12: chr17:65740002:65740003:+_ENSG00000130935_ENST00000581375|hu_hu|hu_hu_hu_mus_False|68_98 (ssRNA)
RNA: GGGAGUUCUACAGUCCGACGAUCAACAAAUCUUUCUCUGGAUGAAGAACAGGAAGAUUCAUAUUAACUUUAUAAAAUAUCCAUCAAGUUAGGUGUGGUGGCCACACCUUUACUCCCAGCACUUUGGGAGGUGGAUCUCUGAGUCAACAGAGGAUUGAGCAUCA
B13: chr14:73742652:73742653:-_ENSG00000133961_ENST00000557597|hu_mus|FALSE|FALSE (ssRNA)
RNA: GGGAGUUCUACAGUCCGACGAUCCUAACCCGCUCACUUUUGGCAAGAUUACUUACAACUCAUACUUUUUAAUAUUGAGAACUAUUUAAAAUAUUCUAGGUGCAUAAAAAUAAAGAUUUUGGCUUUUUGAUAUAUAUAUAUAUACAACAGAGGAUUGAGCAUCA
B14: chr14:73742652:73742653:-_ENSG00000133961_ENST00000557597|hu_hu|motif|central (ssRNA)
RNA: GGGAGUUCUACAGUCCGACGAUCCCCCUUUACCUUUGGCAAGAUUACUUACAACUCAUACAACUUCUUAAUAUCUGAGAACGGUUUAAAAUAUUCUAAAUGCAUAAAAAUAAAGAUUUUGGCUUUUGAUAUAUAUAAUAUUUACAACAGAGGAUUGAGCAUCA

The assay has as its target T1, UNK ZnF1-3. As to the kind of experiment: nsRBNS (natural sequence RNA bind-n-seq); RBNS binding buffer (assumed for nsRBNS): 25 mM Tris pH 7.5, 150 mM KCl, 3 mM MgCl2, 0.01% Triton X-100, 500 ug/ml BSA, 20 U/ml SUPERase-In, 4 C; UNK is unkempt and MSI1 is Musashi-1; names of the RNAs are library labels; protein concentration not given here; high values mean tight binding.
For B1, the binding signal was 1.1 enrichment R. The molecule B2 returned a binding signal of 1.13 enrichment R. Molecule B3 yielded a binding signal of 0.938 enrichment R. As to B4, the binding signal amounted to 1.58 enrichment R. Take B5: the binding signal is 0.69 enrichment R. As to B6, the binding signal was 0.543 enrichment R.

Take B7: the binding signal turned out to be 0.994 enrichment R.

B8 came in with a binding signal of 0.781 enrichment R. With B9, the binding signal is 1.35 enrichment R.

B10 registered a binding signal of 0.965 enrichment R. On to B11, for which the binding signal stood at 0.804 enrichment R. To B12 belongs 1.02 enrichment R. Turning to B13, the binding signal is 6.08 enrichment R. The same measure for B14: 3.97 enrichment R.
